Most compounds without a hit are left out; they make up all but 8.5% or so of the library.
KDM4E inh: JMJD2E (human) inhibition; 1.6% of 230,000 active; Potency, µM (titrated, usually from 57.1 µM), for the others: top-dose activity change, negative = inhibition, usual class: inhibitors; JMJD2E catalytic domain, FDH-coupled NADH fluorescence (FDH is formaldehyde dehydrogenase); AID 2147;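 note: potency is the fitted concentration of half-maximal effect; 0% = wells with enzyme and -100% = buffer wells without enzyme; nearly all actives have a fitted effect of over 50% in size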
Target sequence (B2RXH2 1-337 limits assumed): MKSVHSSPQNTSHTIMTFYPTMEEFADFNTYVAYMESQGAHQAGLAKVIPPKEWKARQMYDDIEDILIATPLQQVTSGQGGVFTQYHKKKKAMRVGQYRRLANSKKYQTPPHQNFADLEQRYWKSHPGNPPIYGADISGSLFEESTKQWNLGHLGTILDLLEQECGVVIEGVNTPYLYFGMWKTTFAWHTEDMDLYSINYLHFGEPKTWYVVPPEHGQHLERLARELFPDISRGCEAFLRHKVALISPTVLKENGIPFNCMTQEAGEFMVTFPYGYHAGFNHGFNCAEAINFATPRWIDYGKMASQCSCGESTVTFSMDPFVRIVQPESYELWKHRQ
GoLoco inh red: RGS12 GoLoco-Gai1 interaction inhibition; Gai1:RGS12 GoLoco peptide FP, rhodamine, 10 min; Potency, µM (top dose mostly 61.6 µM), for inactives: at the top dose activity, negative = inhibition, hits mostly inhibitors; 0.44% of 230,000 active; P63096; active = well fitted inhibition curve with a large enough effect, not every such curve was filed as active; inactive = no such curve, though single readings can be large or run the other way; note: potency is the fitted concentration of half-maximal effect; nearly all actives have a fitted effect of over 30% in size
Target sequence (P63096 whole entry, looked up): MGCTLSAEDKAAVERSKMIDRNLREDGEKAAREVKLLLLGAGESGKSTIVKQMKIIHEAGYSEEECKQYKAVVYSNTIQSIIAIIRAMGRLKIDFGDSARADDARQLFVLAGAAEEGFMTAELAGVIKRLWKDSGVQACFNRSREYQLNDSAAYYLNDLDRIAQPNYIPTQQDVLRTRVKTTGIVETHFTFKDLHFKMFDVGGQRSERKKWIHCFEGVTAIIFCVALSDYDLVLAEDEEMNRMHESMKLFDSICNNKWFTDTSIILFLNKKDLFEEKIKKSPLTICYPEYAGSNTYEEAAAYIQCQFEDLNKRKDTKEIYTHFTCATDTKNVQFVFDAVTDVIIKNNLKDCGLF
Sfp inh: blocks B. subtilis Sfp PPTase activity; Q9F4F7; Biochemical Sfp PPTase activity, qHTS; Potency, µM, for inactives: largest response in the series, negative = inhibition, actives largely listed as inhibitors; 3.5% of 310,000 active; AID 1490; active = well fitted curve in the direction sought with a large enough effect; inconclusive = small, poorly fitted or top-dose-only effect, or another doubt; inactive = no such curve, though single readings can be large; an effect the other way counts as inactive or inconclusive;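 note: the enzyme is Sfp with the accession as filed and its product quenches rhodamine fluorescence; potency is the fitted concentration of half-maximal effect; 0% = enzyme reaction without inhibitor and -100% = no enzyme wells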
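Compounds were incubated with enzyme (final 15 nM) for 15 min at room temperature before substrate addition started the reaction. Fluorescence at 525 nm excitation, 598 nm emission was recorded immediately and after 30 minutes.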
FBPA coupling cs: inhibits coupling enzyme system, counter-screen for aldolase hits; activity change, negative = inhibition, % at 58.2 µM, hits read low; 0.67% of 290,000 active; coupling enzyme system counterscreen, AmpLite Red fluorescence; AID 2472; in the data active = activity change below about -30%
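Final compound at 57.5 uM, incubated 10 min at RT with coupling enzyme reagent (glyceraldehyde-3-phosphate), then 20 min with substrate and AmpLite Red detection. Fluorescence read at 525/598 nm; tests interference with the coupling assay, not aldolase inhibition.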
ALDH1A1 block: ALDH1A1 (human) enzyme inhibition. Purified ALDH1A1, NADH fluorescence, propionaldehyde substrate. P00352. Potency, µM (highest dose often 75.3 µM), without a hit: top-dose activity, negative = inhibition, usual class: inhibitors. 7.3% of 220,000 active;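 note: potency is the fitted concentration of half-maximal effect; plate controls were no enzyme wells and a reference inhibitor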
NPSR antag: antagonists of human neuropeptide S receptor cAMP signaling; Q6W5P4; CHO-NPSR cells, cAMP TR-FRET, antagonist mode; Potency, µM (titrated, usually from 38.3 µM), without a hit: at the highest dose activity change, negative = inhibition, hits mostly inhibitors; 1% of 220,000 active; active = well fitted curve in the direction sought with a large enough effect; inconclusive = small, poorly fitted or top-dose-only effect, or another doubt; inactive = no such curve, though single readings can be large; an effect the other way counts as inactive or inconclusive; note: potency is the fitted concentration of half-maximal effect; nearly all actives have a fitted effect of over 50% in size
Numbers without * were called inactive; u = inconclusive; x = no result given; ! = not confirmed by another sample; [ ] = remark or other dose. Unless noted, calls come from the whole dose curve; as a rule, active = well fitted inhibition curve with a large enough effect (not every such curve was filed as active); inconclusive = small, poorly fitted or top-dose-only effect, or another doubt; inactive = no such curve, though single readings can be large or run the other way. Unless noted, % is set by controls: 0 for no effect and ±100 for the full control effect.

SMILES	KDM4E inh	GoLoco inh red	Sfp inh	FBPA coupling cs	ALDH1A1 block	NPSR antag
CN(C)/C=c1\sc2c(C#N)cc(C(=O)c3ccc(Br)cc3)n2c1=O	5%	22%	1%	1	2µM*	-21%[46.1 µM]
COc1cc2c(cc1OC)[C@@H]1C(=O)c3ccc(OC)c(CC=C(C)C)c3OC1CO2 (stereo partly specified)	18µM*	-4%	u	-11	u	x
C=CCN1C(=O)NC(=O)C(Cc2ccc(OC)c(OC)c2)C1=O (stereo unspecified)	u	-15%	u	-8	25µM*	11%[46.1 µM]
Oc1c(Cl)c(Cl)c(Cl)c(Cl)c1Cl (tested in a mixture with another compound)	x	5%[14.2 µM]	x	x	4%[13.5 µM]	x
N#CC1(c2ccccc2)CCN(C2CC(=O)N(c3ccc4c(c3)OCO4)C2=O)CC1 (stereo unspecified)	4%	-30%	u	1	8.9µM*	4%
CCN(CC)C(=O)c1ccc(NC(=O)CSc2nnnn2-c2cc(OC)ccc2OC)cc1	2%	7%	-5%	6	8.9µM*	-13%[46.1 µM]
O=[N+]([O-])c1ccc(-c2[se]c3ccccc3c2I)cc1	x	7%	-21%	3	u	x
CCN(CCNc1ccc([N+](=O)[O-])c2cccnc12)S(=O)(=O)c1ccccc1	0%	x	8%	1	-7%	-22%[46.1 µM]
Cc1cccc(N2C(=O)NC(=O)/C(=C\c3cc(C)n(-c4sc5c(c4C#N)CCCC5)c3C)C2=O)c1C	7%	51%	35µM*	1	0.25µM*	5%
COc1ccc(N2C(=O)CC(N3CC=C(c4ccccc4)CC3)C2=O)cc1 (stereo unspecified)	u	58%	4%	-1	10µM*	-9%[46.1 µM]
c1ccoc1	x	11%	x	x	8%	x
CCC(C)n1c(O)c(/C=N/Nc2ccccc2)c(=O)[nH]c1=S (stereo unspecified)	-3%	119%	45µM*	0	3.5µM*	-22%
CCN(CC)CCN=Cc1c(O)n(Cc2ccco2)c(=O)[nH]c1=O	2%	5%	-1%	-1	11%	-13%
COc1cc(/C=C2\C(=O)NC(=O)N(c3ccccc3)C2=O)cc(OC)c1OC	-15%	-7%	u	1	13µM*	-6%[46.1 µM]
CCN(N=O)C(N)=O	x	8%	x	x	-13%	x
CCC(C)NC(=O)c1c(N)n(Cc2ccc3c(c2)OCO3)c2nc3ccccc3nc12 (stereo unspecified)	u	-10%	-7%	-37*	u	-19%[46.1 µM]
COc1c(C(C)(C)C)cc([N+](=O)[O-])c(C)c1[N+](=O)[O-]	x	5%	x	x	u	x
CCCCCCCCCc1ccc(O)cc1	u	11%	11%	-3	100µM*	x
COc1cc2c(cc1OC)[C@]13CC[N@+]4(C)CC5=CCO[C@H]6CC(=O)N2[C@@H]1C6[C@@H]5C[C@]34O (stereo partly specified)	x	7%[14.2 µM]	x	x	16%[13.5 µM]	x
ClC1=C(Cl)C2(Cl)C3C(Cl)C(Cl)CC3C1(Cl)C2(Cl)Cl (stereo unspecified)	x	-23%	x	x	-16%	x
Cn1cccc1/C=C1/C(=O)NC(=O)N(Cc2ccc(F)cc2)C1=O	-11%	47%	-15%	1	x	5%
CCCCC/C=C\C/C=C\C/C=C\CCCCC(=O)NCCc1ccc(O)c(O)c1	3%	7%	11%	3	-5%	x
C=CCOC(=O)c1ccccc1N	x	3%	x	x	u	x
CCC(=O)O[C@H]1CC[C@H]2[C@@H]3CCC4=CC(=O)CC[C@]4(C)[C@H]3CC[C@]12C	-1%[25.5 µM]	-18%[21.6 µM]	u	-2	-9%[20.9 µM]	x
Cc1cccc(N2C(=O)NC(=O)/C(=C\c3ccc4c(c3)CCCN4Cc3ccccc3)C2=O)c1	u	-35%	45µM*	5	0.18µM*	-23%
SMILES	KDM4E inh	GoLoco inh red	Sfp inh	FBPA coupling cs	ALDH1A1 block	NPSR antag
O=C1CC[C@]2(O)C3Cc4ccc(O)c5c4C2(CCN3CC2CC2)C1O5 (stereo partly specified)	7%	-3%	0%	5	5%	x
COc1ccccc1C1(O)CCN(CCCn2c3ccccc3c3ccccc32)CC1	x	x	u	4	x	x
CCCCN1C(=O)/C(=C/c2ccc(N(C)C)cc2)C(=O)N(Cc2ccco2)C1=O	-8%	157%	-18%	-1	0.71µM*	u
Nc1ccc2nonc2c1[N+](=O)[O-]	6%	14µM*	3%	-16	-3%	5%
O=c1c(C=Nc2cccnc2Cl)c(O)n(CCCCl)c(=O)n1C1CCCCC1	1%	17%	-16%	1	u	10µM*
N=C(N)n1cc(/C=N\N=C(N)N)cn1	x	2%[14.2 µM]	x	x	-3%[13.5 µM]	x
CN(C)C(=O)Nc1ccc(-n2nc(C(C)(C)C)oc2=O)c(Cl)c1	x	x	7%	0	x	x
CC(C)C[C@H](NC(=O)[C@H](Cc1ccccc1)NC(=O)CNC(=O)[C@@H](NC(=O)[C@@H](N)Cc1ccc(O)cc1)[C@H](C)O)C(=O)N[C@H](C(=O)O)[C@H](C)O	x	8%	-10%	x	11%	x
Cn1c[n+](C)cc1C(O)c1ccccc1 (stereo unspecified)	u	14µM*	-25%	0	-3%	9%[46.1 µM]
CCOP1(=S)Oc2cc3c(cc2C(C(=O)OC)(C(F)(F)F)O1)OCO3 (stereo unspecified)	-9%	-2%	25µM*	3	u	-19%[46.1 µM]
C[C@]12CC(=CO)C(=O)C[C@@H]1CC[C@@H]1[C@@H]2CC[C@@]2(C)[C@H]1CC[C@]2(C)O	-19%	4%	-14%	7	x	6.3µM*
CCOc1cccc(=NC2CCCCC2)c2c(C)n(C)c(C)c12	8%	8%	-6%	-7	x	7.9µM*
O=C(c1ccccc1)N1CCC2(CC1)OCCO2	-4%	0%	-4%	2	2%	-17%
O=C(N/N=C/c1c(O)n(C2CCCCC2)c(=S)[nH]c1=O)c1ccccc1	x	x	26%	0	x	x
COc1cc2c(cc1OC)[C@@H]1C(=O)c3ccc4c(c3OC1CO2)CC(C(C)C)O4 (stereo partly specified)	-7%	0%	-23%	0	2%	x
Cc1ccc(N2C(=O)NC(=O)/C(=C/c3ccoc3)C2=O)cc1	u	19%	25µM*	2	x	6%
Fc1ccc(CN2CCN(c3ccc(Cl)cc3)CC2)cc1	-5%	3%	4%	1	14%	-8%
Cc1ccc(O)cc1 (tested in a mixture with another compound)	x	4%[14.2 µM]	x	x	5%[13.5 µM]	x
CCN1CCN(Cc2cc(C(C)(C)C)c(O)c(C(C)(C)C)c2)CC1	u	-7%	u	0	28µM*	-1%[46.1 µM]
O=C(CSC1c2ccccc2-c2ccccc21)N/N=C/c1ccccc1O	25µM*	12%	10%	2	-9%	-21%[46.1 µM]
CCC(=O)c1cn(Cc2ccccc2)c2ccccc12	4%	2%	8%	-2	-7%	36%
CNC(=O)Oc1ccc2c(c1)C(=O)c1ccccc1CO2	-2%	5%	-2%	2	11µM*	-2%[46.1 µM]
C=C(C)CN1C(=O)C(O)(CC(=O)c2ccc3c(c2)OCCO3)c2ccccc21 (stereo unspecified)	-1%	-1%	24%	-1	11µM*	-2%[46.1 µM]
CNCCc1c[nH]c2ccc(O)cc12	22µM*	8%	-1%	-5	2%	u
CCCCNC(=O)n1c(NC(=O)OC)nc2ccccc21	x	-10%	x	x	u	x

Bioassay records: PubChem, National Center for Advancing Translational Sciences (NCATS)
